# Only some compounds are listed: those with a hit (about 3.7% of all), similar ones and a draw of the others.
# B2AR arrestin ag: agonists recruiting beta-arrestin to human beta2-adrenergic receptor. HTLA Tango cells, beta-arrestin recruitment, luciferase luminescence, 18 h. Potency, µM (top dose mostly 46.1 µM), usual class: activators. 44,000 tested, under 10 active;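 further: potency means the concentration at half of the fitted maximal effect; 0% = DMSO and full agonism = EC100 isoproterenol or metaproterenol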
#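 Receptor–beta-arrestin recruitment read by tTA-responsive luciferase: compound titrations (up to 46 µM) incubated 18 h with Tango cells, then luminescent substrate 15 min at room temperature. Concentration-response fits classified by r2, efficacy and activity.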
# NTMT1 inh: NTMT1 methyltransferase inhibition | Q9BV86 | NTMT1 MTase-Glo SAH luminescence, purified enzyme | Potency, µM (series often up to 114 µM), without a hit: at the highest dose activity change, negative = inhibition, hits mostly inhibitors | 59,000 compounds, 2.5% hits;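 further: potency means the concentration at half of the fitted maximal effect; plate controls were DMSO vehicle for no effect and no enzyme for full effect; nearly all actives have a fitted effect of over 65% in size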
# FH mod: Identification of activators of human fumarate hydratase by quantitative high-throughput screening. FH coupled MDH/diaphorase resazurin fluorescence, 15 min. Potency, µM (titrated, usually from 79.9 µM), without a hit: at the top dose activity change, negative = inhibition, hits mostly inhibitors. 54,000 compounds, 0.22% hits; further: potency means the concentration at half of the fitted maximal effect; on the % scale 0 is the no-effect control and ±100 the full control effect; the screen sought activators but most active calls are inhibition curves; nearly all actives have a fitted effect of over 45% in size
# Target sequence (P07954 whole entry, looked up): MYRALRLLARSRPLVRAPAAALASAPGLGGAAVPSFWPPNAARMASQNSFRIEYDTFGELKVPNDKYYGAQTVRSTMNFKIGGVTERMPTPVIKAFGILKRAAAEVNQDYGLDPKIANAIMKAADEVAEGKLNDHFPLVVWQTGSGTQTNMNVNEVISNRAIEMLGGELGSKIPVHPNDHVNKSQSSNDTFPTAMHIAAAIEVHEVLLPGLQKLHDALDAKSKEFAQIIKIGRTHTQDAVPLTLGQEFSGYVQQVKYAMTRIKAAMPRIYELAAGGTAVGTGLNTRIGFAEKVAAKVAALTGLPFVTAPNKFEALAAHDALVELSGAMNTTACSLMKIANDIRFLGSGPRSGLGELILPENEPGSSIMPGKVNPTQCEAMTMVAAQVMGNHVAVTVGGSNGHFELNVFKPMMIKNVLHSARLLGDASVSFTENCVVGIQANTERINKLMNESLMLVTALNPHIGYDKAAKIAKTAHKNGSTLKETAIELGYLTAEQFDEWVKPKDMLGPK
# GPR32 ag: agonists of human resolvin D1 receptor DRV1 (GPR32) | AID 1346428 | 48,000 compounds, 2.5% hits | activation, % at 76.9 µM | CHO-K1 GPR32 beta-arrestin PathHunter luminescence, 90 min; zero percent set by DMSO-only wells | O75388;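 active means activation of at least 60% and not above a set upper limit, about 1 call in 100 departs from these limits; inconclusive means activation of 40% to 60%, or above that upper limit; inactive means activation under 40%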; further: 0% is about no effect
#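 Readings come from a cell-based beta-arrestin complementation format: CHO-K1 GPR32 stable cells (2,500/well) treated 90 min with compounds, then beta-Gal substrate added for 1 h before chemiluminescence imaging.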
# TSG101-PTAP inh: inhibitors of HIV-1 PTAP binding to human TSG101, validation; Q99816; Fluorescence polarization, FITC-PTAP peptide/Tsg101, 20 min; AID 1347069; Potency, µM (top dose mostly 115 µM), actives largely listed as inhibitors; 44,000 tested, under 10 active; further: potency means the concentration at half of the fitted maximal effect; 0% is about no effect
#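 Compounds pinned into 10 uM Tsg101 binding domain, then 50 nM FITC-PTAP peptide added in pH 7.5 HEPES buffer; FP read after 20 min, room temperature. Total S+P intensity flags fluorescent compounds; active cut-off <25 µM, efficacy <60%.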
# GALK inh: inhibitors of human galactokinase (GALK). P51570. recombinant GALK, Kinase-Glo ATP luminescence, 1 h. Potency, µM (highest dose often 57.5 µM), without a hit: top-dose activity, negative = inhibition, usual class: inhibitors. 44,000 tested, under 10 active;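 further: plate controls were full GALK reaction for no effect and reaction lacking GALK for full effect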
#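 Reactions with and without enzyme served as controls. GALK at 5 nM phosphorylates 100 uM galactose using 35 uM ATP (HEPES pH 8.0, Mg2+) for 1 h at RT, with luminescence read 10 min after adding Kinase-Glo Plus.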
# Sfp PPTase inh: inhibitors of Bacillus subtilis Sfp PPTase, optimization followup; shares compounds with NTMT1 inh; purified Sfp PPTase enzyme activity, qHTS; Potency, µM (doses to about 114 µM), for inactives: at the top dose activity change, negative = inhibition, most hits filed as inhibitors; 230 compounds, 78% hits
# HM489 growth: reduces growth of B. subtilis HM489 strain. shares compounds with NTMT1 inh. B. subtilis HM489 (acpS-) growth, BacTiter-Glo, 5 h. Potency, µM (highest dose often 114 µM), for the others: at the top dose activity change, negative = inhibition, most hits filed as inhibitors. 220 compounds, 50% hits. AID 540353
# Sfp PPTase gel: inhibits B. subtilis Sfp PPTase in gel assay | shares compounds with NTMT1 inh | purified Sfp PPTase, gel-based product detection | Potency, µM (top dose mostly 250 µM), without a hit: top-dose activity change, negative = inhibition, most hits filed as inhibitors | 220 compounds, 54% hits | AID 540355
# Sfp inh SAR2: inhibitors of Bacillus subtilis Sfp PPTase, SAR round 2 | Potency, µM (titrated, usually from 57.1 µM), inactives show at the top dose activity change, negative = inhibition, most hits filed as inhibitors | purified Sfp enzyme, PPTase activity, qHTS | AID 602370 | shares compounds with NTMT1 inh | 230 compounds, 87% hits
# HSD17B4 inh: HSD17B4 (human) inhibition, HPGD counter-screen; shares compounds with NTMT1 inh; purified HSD17B4, estradiol/NAD+, NADH fluorescence; Potency, µM (highest dose often 57.1 µM), for inactives: at the top dose activity change, negative = inhibition, most hits filed as inhibitors; 230 compounds, 10% hits; AID 743187
# ALDH1A1 inh: inhibits human ALDH1A1, off-target for HPGD inhibitors. shares compounds with NTMT1 inh. recombinant ALDH1A1, NADH fluorescence, propionaldehyde/NAD+. Potency, µM (highest dose often 57.1 µM), without a hit: top-dose activity change, negative = inhibition, hits mostly inhibitors. 230 compounds, 93% hits
# NNMT inh: human NNMT inhibition, NTMT1 counter-screen; shares compounds with NTMT1 inh; NNMT MTase-Glo luminescence, SAH detection; Potency, µM (doses to about 57.1 µM), inactives show at the top dose activity, negative = inhibition, actives largely listed as inhibitors; 120 compounds, 10% hits; AID 1645878
# An asterisk follows results filed as active; i = inactive; u = inconclusive; x = no result given; ! = not active in a repeat; [ ] = another dose, or the depositor's remark. Unless noted, the call rests on the fitted dose curve; in most records, active means well fitted curve in the direction sought with a large enough effect; inconclusive means small, poorly fitted or top-dose-only effect, or another doubt; inactive means no such curve, though single readings can be large; an effect the other way counts as inactive or inconclusive.
SMILES,B2AR arrestin ag,NTMT1 inh,FH mod,GPR32 ag,TSG101-PTAP inh,GALK inh,Sfp PPTase inh,HM489 growth,Sfp PPTase gel,Sfp inh SAR2,HSD17B4 inh,ALDH1A1 inh,others
COc1cccc(-c2cn(-c3ccc(CCN4CCC(O)CC4)cc3)c3ncnc(N)c23)c1,x,13µM*,-2%,x,x,x,x,x,x,x,x,x,NNMT inh=u
Cc1ccc(OCCn2c(CCNC(=O)c3ccc4ccccc4c3)nc3ccccc32)cc1,x,1%[57.5 µM],x,x,x,x,x,x,x,x,x,x,
Cc1cc(-n2c(=O)ccc3cnc4[nH]ccc4c32)ccc1F,x,-6%,x,x,x,x,x,x,x,x,x,x,
CC(C)c1ccc(NC(=O)C2CCN(S(=O)(=O)c3cccc4nonc34)CC2)cc1,i,1%,1%,-15,i,4%,x,x,x,x,x,x,
C=C[C@H]1[C@H](O[C@@H]2O[C@H](CO)[C@@H](O)[C@H](O)[C@H]2O)OC=C(C(=O)OC)[C@H]1CCOC(=O)c1cc(O)c(O)c(O)c1,x,-4%[29.8 µM],0%[53.3 µM],x,x,x,x,x,x,x,x,x,
CCn1c(-c2nonc2N)nc2c(C#CCO)ncc(OCCCN)c21,x,-5%[57.5 µM],1%,x,x,x,x,x,x,x,x,x,
S=C(Nc1cc(Cl)ccn1)N1CCN(c2cc(Cl)cc(Cl)c2)CC1,x,x,x,x,x,x,37µM*,11µM*,-59%,18µM*,12%,27µM*,
CC(C)(C)Cn1c(N)nc2ccc(-c3[nH]c(C(C)(C)C)nc3-c3ccc(F)cc3)nc21,x,13µM*,-4%,x,x,x,x,x,x,x,x,x,NNMT inh=14µM*

# Source: PubChem (National Center for Advancing Translational Sciences (NCATS))
